G9a inh – inhibitors of human histone lysine methyltransferase G9a; 350,000 compounds, 8.8% hits; G9a H3K9 monomethylation, AlphaScreen, 2 h; Q96KQ7; AID 504332; Potency, µM (doses to about 102 µM), actives largely listed as inhibitors; note: nearly all actives have a fitted effect of over 75% in size
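G9a (20 nM) was preincubated 15 min with compound, then reacted 2 h at room temperature with 500 nM biotin-H3K9 peptide and 20 µM SAM. Monomethyl-H3K9 detected by AlphaScreen using anti-H3K9me1 antibody.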
JMJD2A Tudor – inhibitors of human JMJD2A Tudor domain | O75164 | AlphaScreen JMJD2A-Tudor / H3K4me3 peptide binding | Potency, µM (highest dose often 114 µM), actives largely listed as inhibitors | 390,000 compounds, 4.4% hits | AID 504339; note: nearly all actives have a fitted effect of over 50% in size
PLK1 PBD inh – inhibitors of human PLK1 polo-box domain binding; 360,000 compounds, 2.8% hits; AID 720504; P53350; Potency, µM, usual class: inhibitors; Plk1 PBD binding of FITC phosphopeptide, fluorescence polarization; note: series mostly up to about 57 µM; nearly all actives have a fitted effect of over 65% in size
Target sequence (P53350 whole entry, looked up, the tested form may be a part): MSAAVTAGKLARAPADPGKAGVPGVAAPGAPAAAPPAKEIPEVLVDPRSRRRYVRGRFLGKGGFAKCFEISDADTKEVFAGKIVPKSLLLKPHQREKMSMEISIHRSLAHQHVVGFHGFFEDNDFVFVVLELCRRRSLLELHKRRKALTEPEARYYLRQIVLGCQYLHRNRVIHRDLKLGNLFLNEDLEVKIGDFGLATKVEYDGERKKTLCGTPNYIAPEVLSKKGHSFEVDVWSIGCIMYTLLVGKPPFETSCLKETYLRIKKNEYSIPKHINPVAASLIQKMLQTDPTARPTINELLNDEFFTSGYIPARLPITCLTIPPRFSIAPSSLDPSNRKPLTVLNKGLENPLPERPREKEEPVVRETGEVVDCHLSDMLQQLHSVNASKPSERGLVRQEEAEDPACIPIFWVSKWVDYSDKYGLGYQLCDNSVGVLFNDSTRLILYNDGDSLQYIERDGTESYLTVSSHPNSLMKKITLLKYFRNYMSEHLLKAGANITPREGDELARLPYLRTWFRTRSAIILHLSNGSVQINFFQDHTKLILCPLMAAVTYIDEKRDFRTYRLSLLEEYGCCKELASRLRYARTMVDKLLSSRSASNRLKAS
12-LOX inh – blocks human arachidonate 12S-lipoxygenase; AID 1671190; Potency, µM (series often up to 108 µM), most hits filed as inhibitors; P18054; 580,000 compounds, 1.1% hits; purified 12hLO, xylenol orange hydroperoxide absorbance
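Hydroperoxide product was detected by ferrous iron/xylenol orange as the 573 to 405 nm absorbance ratio. Arachidonic acid at 40 uM (final) was turned over for 30 min at room temperature by 150 nM human 12hLO, pH 7.0 Hepes buffer, after 15 min compound preincubation.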
BAZ2B inh – inhibitors of human BAZ2B bromodomain | Potency, µM (highest dose often 114 µM), hits mostly inhibitors | AlphaScreen BAZ2B-H3K14Ac peptide displacement | Q9UIF8 | 360,000 compounds, 4.4% hits; note: nearly all actives have a fitted effect of over 60% in size
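AlphaScreen luminescence quantifies BAZ2B engagement of H3K14Ac peptide; the protein and biotinylated peptide are both at 50 nM final, buffer PBS pH 7.4 with 0.01% Tween-20, all steps at room temperature.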
HP1b binding inh – HP1-beta chromodomain-methylated histone interaction inhibition. 390,000 compounds, 0.56% hits. Potency, µM (highest dose often 114 µM), hits mostly inhibitors. AlphaScreen HP1-beta / biotin-H3K9me3 peptide binding. P83916. AID 540317; note: nearly all actives have a fitted effect of over 70% in size
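AlphaScreen: HP1-beta (50 nM) preformed 30 min with biotin-H3(1-18)K9me3 peptide (50 nM) in PBS pH 7.4, 0.01% Tween-20. Compound added for 30 min at RT, then streptavidin donor/nickel chelate acceptor beads (10 ug/mL) for 30 min.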
Each line names hits and unclear results; the compound was inactive in the other large screens. Sampled rows, rich in hits. Any-hit rate of the full collection: about 9%. Calls come from the whole dose curve; as a rule, active = well fitted curve in the direction sought with a large enough effect; inconclusive = small, poorly fitted or top-dose-only effect, or another doubt; inactive = no such curve, though single readings can be large; an effect the other way counts as inactive or inconclusive.

CCC(C)c1ccc(C(C)NC(=S)NCc2ccc(F)cc2)cc1 (configuration not stated)	12-LOX inh 40µM
O=C(CC1C(=O)NCCN1Cc1ccccc1C(F)(F)F)NC1CCCCC1 (configuration not stated)	G9a inh 39.8µM, PLK1 PBD inh inconclusive
CCOc1ccc(C2=Cc3cc(OC)c(OC)cc3C(=C(Cl)Cl)O2)cc1	G9a inh 7.1µM, BAZ2B inh inconclusive (no result: JMJD2A Tudor, PLK1 PBD inh, 12-LOX inh, HP1b binding inh)
O=C(COC(=O)CCc1c[nH]c(=O)[nH]1)Nc1cccc(Cl)c1	G9a inh 39.8µM
O=S(=O)(O)c1cc(O)c2ccc(Nc3ccccc3)cc2c1	JMJD2A Tudor 2.82µM, PLK1 PBD inh 10.6µM, 12-LOX inh 17.8µM, HP1b binding inh inconclusive (no result: G9a inh, BAZ2B inh)
O=C(O)CN1C(=O)/C(=C\c2ccccc2OCc2ccc(Cl)cc2Cl)SC1=S	G9a inh 32µM, JMJD2A Tudor 56µM, PLK1 PBD inh 27µM, BAZ2B inh inconclusive
COc1cccc(N2CCN(C(=O)c3ccc(CS(=O)c4ccccc4C)o3)CC2)c1 (configuration not stated)	JMJD2A Tudor inconclusive, PLK1 PBD inh inconclusive
Clc1ccc2c(c1)NC(c1ccncc1)=NC(c1cccs1)=N2	G9a inh 28µM, JMJD2A Tudor inconclusive, BAZ2B inh inconclusive (no result: PLK1 PBD inh)
COC(=O)c1cc(=O)n(Cc2cccs2)c(=Nc2ccc(F)cc2)s1	BAZ2B inh inconclusive (no result: G9a inh)
COc1ccc(Nc2cc(C)nc3nc(C)nn23)cc1Cl	G9a inh 89µM
Cc1cc(=S)cc(C)n1CCCn1ccnc1	G9a inh 25µM (no result: BAZ2B inh)
O=c1c(C(c2ccc(F)cc2)c2c(O)nc3n(c2=O)CCCS3)c(O)nc2n1CCCS2	G9a inh 50.1µM, PLK1 PBD inh inconclusive, 12-LOX inh inconclusive
CCCNC(=O)NC(=O)CSc1ncnc2ccccc12	none (no result: G9a inh, JMJD2A Tudor, PLK1 PBD inh, BAZ2B inh, HP1b binding inh)
Cc1ccc(C(=O)C=Cc2ccc3c(c2)OCO3)c(C)c1	none (no result: G9a inh, JMJD2A Tudor, BAZ2B inh, HP1b binding inh)
Cc1cc2ncn(/N=C/c3ccc(-c4ccccc4)o3)c2cc1C	12-LOX inh inconclusive, BAZ2B inh inconclusive (no result: G9a inh)
COc1ccccc1NC(=O)CN1CCN(CC(=O)Nc2ccc(OCc3ccccc3)cc2)CC1	G9a inh 35.5µM
O=C(CCCN1C(=O)/C(=C/c2ccccc2)SC1=S)N1CCOCC1	G9a inh 79µM, BAZ2B inh 40µM, HP1b binding inh inconclusive
O=S(=O)(O)c1ccc(O)c2cc(Nc3ccccc3)ccc12	JMJD2A Tudor 2.82µM, PLK1 PBD inh 4.74µM, 12-LOX inh 31.6µM, HP1b binding inh 2µM (no result: G9a inh, BAZ2B inh)
O=C1C(Nc2ccc(O)cc2)=C/C(=N/S(=O)(=O)c2cccs2)c2ccccc21	G9a inh 11.2µM, JMJD2A Tudor 20µM, 12-LOX inh inconclusive, BAZ2B inh 7.94µM, HP1b binding inh inconclusive
C=CCn1c(C)cc(C2=NNC(=Nc3ccc(C)cc3)SC2)c1C	12-LOX inh inconclusive
CCC(=O)N1CCN(c2c(Cl)cccc2[N+](=O)[O-])CC1	none
Cc1cc(NC(=O)CSc2nc(N)c(NC(=O)c3ccco3)c(=O)[nH]2)no1	JMJD2A Tudor inconclusive, PLK1 PBD inh 29.9µM (no result: G9a inh)
COC(=O)c1ccc(C(=O)NN)cc1	12-LOX inh inconclusive
COc1cccc(C2c3c(ncn(-c4ccccc4OC)c3=N)Oc3ccc4ccccc4c32)c1 (configuration not stated)	JMJD2A Tudor 56µM (no result: G9a inh, PLK1 PBD inh, 12-LOX inh, BAZ2B inh, HP1b binding inh)
CC1(c2ccccc2)NC(=O)N(CC(=O)NNC(=O)c2ccccc2)C1=O (configuration not stated)	none (no result: 12-LOX inh)
CC1=NN(C(N)=S)C(=O)C1N=Nc1c(C)cc(C)cc1C (configuration not stated)	BAZ2B inh inconclusive
c1csc(-c2nn[nH]n2)c1	12-LOX inh inconclusive, BAZ2B inh inconclusive
C=CCc1ccccc1OCCN(C)Cc1cc2ccc(F)cc2[nH]c1=O	none (no result: G9a inh, JMJD2A Tudor, PLK1 PBD inh, BAZ2B inh, HP1b binding inh)
Cc1ccc(NC(=O)c2sc(-n3nc(C)c(Cc4ccc(Cl)cc4)c3C)nc2C)cc1	none (no result: PLK1 PBD inh)
Cc1ccccc1-n1c(SCc2ccc(Cl)cc2)nc2[nH]ncc2c1=O	JMJD2A Tudor inconclusive, 12-LOX inh inconclusive (no result: PLK1 PBD inh)
O=C1CSC(c2cn(-c3ccccc3)nc2-c2ccccc2)N1Cc1ccco1 (configuration not stated)	G9a inh 11.2µM, JMJD2A Tudor inconclusive, 12-LOX inh 44.7µM, BAZ2B inh inconclusive
CCN(C(=O)c1ccco1)c1nc(-c2ccc(OC)cc2)cs1	BAZ2B inh 79µM
Cn1c(=O)c2c(ncn2CCNC2=NCCCCC2)n(C)c1=O	none

High-throughput results: PubChem BioAssay, National Center for Advancing Translational Sciences (NCATS)
